In the library only some 2.8% were active in any assay of this set; here they are far more common.
S2 tox = Viability Counterscreen for Primary qHTS for Inhibitors of ATXN expression. S2 cells (HEK-293 line with an ATXN2-luciferase reporter) viability, CellTiter-Fluor protease fluorescence, 24 h. 400,000 tested, 0.49% active. Potency, µM (doses to about 56.7 µM), usual class: cytotoxic. AID 651635, 2014; further: potency means the concentration at half of the fitted maximal effect; nearly all actives have a fitted effect of over 40% in size
Six1-Eya2 inh = qHTS Assay for Inhibitors of the Six1/Eya2 Interaction | Homeobox protein SIX1 (Homo sapiens) + Protein phosphatase EYA2 (Homo sapiens), … | AlphaScreen GST-Six1/His-Eya2 binding, biochemical; stronger effect = lower value | activity change, % (test concentration not listed) | 360,000 tested, 0.56% active; in the data active means activity change below about -65%; inconclusive means mostly about -30% to -63%; further: on the % scale 0 is the no-effect control and ±100 the full control effect
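AlphaScreen with GST-Six1 and His-Eya2 (5X mix: 250 nM and 500 nM), glutathione donor and nickel acceptor beads; buffer 50 mM Tris pH 8.0, 300 mM NaCl, 1 mM TCEP; 1 h at 37 C in the dark.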
TGFb inhibitor = qHTS for Inhibitors of TGF-b | HepG2 CAGA-GFP TGF-b/SMAD3 reporter, GFP fluorescence, 18 h; TGF-beta stimulated, 500 pg/mL final | Potency, µM (series often up to 46.1 µM), for inactives: at the highest dose activity, negative = inhibition, hits mostly inhibitors | AID 588855, 2011 | 410,000 tested, 1.2% active; further: potency means the concentration at half of the fitted maximal effect; on the % scale 0 is the no-effect control and ±100 the full control effect; nearly all actives have a fitted effect of over 65% in size
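Smad-responsive CAGA-GFP expression was quantified in HEPG2 cells exposed to compounds and 500 pg/mL final TGF-beta for 18 h at 37 degrees C; unstimulated wells defined full inhibition.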
ATXN2 expr inh = Primary qHTS for Inhibitors of ATXN expression; Potency, µM (series often up to 57 µM), for the others: at the top dose activity change, negative = inhibition, usual class: inhibitors; 360,000 tested, 0.72% active; HEK-293 ATXN2-luciferase reporter, luminescence, 24 h; further: potency means the concentration at half of the fitted maximal effect; on the % scale 0 is the no-effect control and ±100 the full control effect; nearly all actives have a fitted effect of over 55% in size
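ATXN2-luciferase reporter cells (luciferase flanked by upstream and downstream ATXN2 gene portions) were treated 24 h at 37 °C with compounds at up to 57 uM. SteadyGlo luminescence gave expression; GF-AFC fluorescence gave viability.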
HepG2 tox-1 = qHTS for Inhibitors of TGF-b: Cytotox Counterscreen | Potency, µM (top dose mostly 46.1 µM), for the others: top-dose activity change, negative = cytotoxicity, actives largely listed as cytotoxic | HepG2 CAGA-GFP viability, ATP luminescence, 18 h | 410,000 tested, 0.76% active; further: potency means the concentration at half of the fitted maximal effect
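HepG2 CAGA-GFP cells (1000/well, DMEM with 1% FBS) received compound, then TGF-beta at 500 pg/mL final, and were incubated 18 hours at 37 degrees C. Viability was read by CellTiter-Glo luminescence. Media-only wells were set as complete cell-killing and DMSO as no toxicity.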
CtBP-E1A inh = qHTS Assay for Inhibitors of the CtBP/E1A Interaction; CtBP / adenovirus E1A interaction (AlphaScreen); AlphaScreen GST-E1A/His-CtBP binding, 1536-well; stronger effect = lower value; activity change, % (concentration not given with the values); 340,000 tested, 0.49% active; AID 651724, 2012; in the data active means activity change below about -65%; inconclusive means mostly about -30% to -63%; further: on the % scale 0 is the no-effect control and ±100 the full control effect
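Homogeneous bead-based format: GST-tagged E1A captured on glutathione donor beads, His-tagged CtBP on nickel acceptor beads; compounds precede bead addition by 2 h at 37 °C.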
TGFb confirm = qHTS for Inhibitors of TGF-b: Confirmation of Cherry Picks. Potency, µM (highest dose often 46.1 µM), for inactives: top-dose activity, negative = inhibition, hits mostly inhibitors. HepG2 CAGA-GFP TGF-b reporter, GFP fluorescence, 18 h; cells stimulated with TGF-beta, 500 pg/mL. shares compounds with TGFb inhibitor. 1,600 tested, 63% active; further: potency means the concentration at half of the fitted maximal effect; on the % scale 0 is the no-effect control and ±100 the full control effect; nearly all actives have a fitted effect of over 65% in size
HepG2 tox-2 = qHTS for Inhibitors of TGF-b: Cytotox Counterscreen for Cherry Picks; shares compounds with TGFb inhibitor; Potency, µM (top dose mostly 46.1 µM), without a hit: at the highest dose activity, negative = cytotoxicity, hits mostly inhibitors; HepG2 CAGA-GFP viability, ATP luminescence, 18 h; cells stimulated with TGF-beta, 500 pg/mL; 1,600 tested, 27% active; further: potency means the concentration at half of the fitted maximal effect; on the % scale 0 is the no-effect control and ±100 the full control effect; nearly all actives have a fitted effect of over 70% in size
TGFb CCL64 inh = qHTS for Inhibitors of TGF-b: CCL64 Cells Orthogonal Assay for Cherry Picks; shares compounds with TGFb inhibitor; CCL64 CAGA-GFP reporter, TGF-b stimulated, GFP fluorescence, 18 h; Potency, µM (doses to about 46.1 µM), without a hit: at the highest dose activity, negative = inhibition, hits mostly inhibitors; 1,600 tested, 41% active; further: potency means the concentration at half of the fitted maximal effect; nearly all actives have a fitted effect of over 65% in size
COP TGFb inh = qHTS for Inhibitors of TGF-b: Hit Validation in HepG2 Cells using COP promoter; shares compounds with TGFb inhibitor; HepG2 COP-GFP TGF-b reporter, GFP fluorescence, 18 h; cells stimulated by added recombinant TGF-beta; Potency, µM (highest dose often 46.1 µM), for the others: at the highest dose activity, negative = inhibition, hits mostly inhibitors; 1,600 tested, 3% active; AID 720537, 2013; further: potency means the concentration at half of the fitted maximal effect; nearly all actives have a fitted effect of over 70% in size
* hit, by the source's call. Unless noted, the call rests on the fitted dose curve; in most records, active means well fitted curve in the direction sought with a large enough effect; inconclusive means small, poorly fitted or top-dose-only effect, or another doubt; inactive means no such curve, though single readings can be large; an effect the other way counts as inactive or inconclusive.

For C=CCc1c(C)nc(C)nc1N/N=C/c1ccc([N+](=O)[O-])cc1 the results were S2 tox inactive, Six1-Eya2 inh -4, TGFb inhibitor -2%, ATXN2 expr inh -9%, HepG2 tox-1 -8% and CtBP-E1A inh -12.
`COc1ccc(CNC(=O)CSc2c3c(nc4ccc(Cl)cc24)CCCC3)cc1` gave TGFb inhibitor -32% and HepG2 tox-1 -32%.
`CC(=O)Nc1ccc2nc(NC(=O)c3ccc([N+](=O)[O-])o3)sc2c1` gave S2 tox inactive, Six1-Eya2 inh -8, TGFb inhibitor 5µM*, ATXN2 expr inh 3%, HepG2 tox-1 0%, CtBP-E1A inh -5, TGFb confirm 1.8µM*, HepG2 tox-2 21µM*, TGFb CCL64 inh inconclusive and COP TGFb inh 21%.
`COc1ccc(-c2nc(-c3ccc4c(c3)OCO4)[nH]c2-c2ccc(OC)cc2)cc1` gave S2 tox inconclusive, Six1-Eya2 inh inconclusive, TGFb inhibitor -4%, ATXN2 expr inh -20%, HepG2 tox-1 -41%, CtBP-E1A inh -15, TGFb confirm 23µM*, HepG2 tox-2 inconclusive, TGFb CCL64 inh 26µM* and COP TGFb inh 63%.
`Cc1ccc(CN2CCC(C3(c4ccccn4)NC(=O)N(CC4CCCO4)C3=O)CC2)cc1C` (stereo not drawn) gave S2 tox inactive.
For O=C(NCc1ccccc1)[C@]1(C(F)(F)F)C[C@H](CCc2ccccc2)CCCO1 the results were S2 tox inactive, Six1-Eya2 inh 11, TGFb inhibitor inconclusive, ATXN2 expr inh -1%, HepG2 tox-1 1% and CtBP-E1A inh 3.
For CCOC(=O)c1c(NC(=O)c2cc3ccccc3c(=O)o2)sc2c1CCC(C(C)(C)C)C2 (stereo not drawn) the results were S2 tox inactive, TGFb inhibitor -18%, ATXN2 expr inh 5% and HepG2 tox-1 -9%.
